From PubChem
D2 ag-1 – Beta-Arrestin HTS for Positive Allosteric Modulators of the Human D2 Dopamine Receptor: Agonists; D(2) dopamine receptor (Homo sapiens), P14416; DiscoveRx PathHunter D2 beta-arrestin, luminescence, 90 min; 100% = 57 uM dopamine signal; activation, % (test concentration not listed); actives 0.084% (n = 360,000); in the data active means activation above about 40%; inconclusive means between about 15% and that limit
Target sequence (P14416 whole entry, looked up): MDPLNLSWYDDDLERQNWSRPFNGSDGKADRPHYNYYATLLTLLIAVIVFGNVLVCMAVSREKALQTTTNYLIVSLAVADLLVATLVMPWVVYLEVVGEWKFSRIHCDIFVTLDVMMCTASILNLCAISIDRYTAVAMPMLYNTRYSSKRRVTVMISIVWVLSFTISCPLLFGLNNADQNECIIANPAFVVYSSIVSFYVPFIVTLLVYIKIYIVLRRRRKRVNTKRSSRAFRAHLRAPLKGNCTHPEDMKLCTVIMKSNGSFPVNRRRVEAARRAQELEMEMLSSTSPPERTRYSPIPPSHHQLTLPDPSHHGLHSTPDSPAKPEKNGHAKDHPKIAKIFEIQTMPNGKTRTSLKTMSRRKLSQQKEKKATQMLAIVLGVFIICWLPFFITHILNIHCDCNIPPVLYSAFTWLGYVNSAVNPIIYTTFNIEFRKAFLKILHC
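Agonist mode: compounds alone added to overnight-plated D2 PathHunter cells for 90 min at 37 C, with 57 uM final dopamine (EC100) defining full response. Beta-arrestin recruitment detected by chemiluminescent reagent, read after 1 h at ambient temperature.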
D2 antagonist – HTS Assay for Allosteric Antagonists of the Human D2 Dopamine Receptor: Primary Screen for Antagonists; HEK293 TREx D2 cells, calcium flux, dopamine EC80; inhibition, % at 10 µM; actives 2% (n = 340,000); AID 485344, 2010; in the data active means inhibition above about 30%; inactive means below that, where a call was filed
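Read-out: kinetic calcium fluorescence (1 cycle/s) in inducible HEK293 T-REx D2 cells after an EC80 dopamine addition that followed 180 s compound preincubation. Loss of the dopamine response indicates antagonism.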
D2 PAM-1 – Beta-Arrestin HTS for Positive Allosteric Modulators of the Human D2 Dopamine Receptor: Potentiators. D(2) dopamine receptor (Homo sapiens), P14416. DiscoveRx D2 beta-arrestin cells, luminescence, 90 min; 100% = 57 uM dopamine signal. potentiation, % (no concentration beside the values). actives 0.23% (n = 360,000). AID 624464, 2012; in the data active means potentiation above about 50%; inconclusive means mostly about 30% to 49%
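PathHunter D2 cells, attached overnight at 37 deg C, received compound in DMSO plus dopamine at EC20 (50 nM final) for 90 min at 37 deg C. Beta-arrestin recruitment was read as luminescence after 1 h with detection reagent at ambient temperature.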
D2 PAM-2 – HTS Assay for Positive Allosteric Modulators of the Human D2 Dopamine Receptor: Primary Screen for Potentiators. HEK293 T-REx D2, calcium flux, EC20 dopamine potentiation. potentiation, % at 10 µM. actives 0.34% (n = 340,000). AID 485347, 2010;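 active means potentiation over 3 SD above the plate norm, cut at about 30% in these data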
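Tetracycline-induced HEK293 T-REx cells force-coupled to calcium signalling expressed D2; compounds were pin-added after a 10 s baseline, read kinetically 180 s, then an EC20 dopamine challenge followed with a further 180 s calcium read.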
D2 ag-2 – HTS Assay for Allosteric Agonists of the Human D2 Dopamine Receptor: Primary Screen for Agonists; AID 485358, 2010; HEK293 T-REx D2 cells, calcium flux agonist mode; actives 0.53% (n = 340,000); activation, % at 2 µM; D(2) dopamine receptor (Homo sapiens), P14416;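 active means activation over 3 SD above normal in the single-dose calcium agonist read, cut at about 30% in these data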
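Agonism is scored from calcium flux in a force-coupled, inducible HEK293 cell line expressing D2, read kinetically for 180 s after compound addition against dopamine controls.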
D3 arrestin ag – qHTS of D3 Dopamine Receptor Agonist: D3 Dopamine Receptor B-arrestin Agonist Confirmatory Assay; Potency, µM (series often up to 76.9 µM), hits mostly activators; actives 4% (n = 2,300); AID 720506, 2013; shares compounds with D2 ag-2; DiscoveRx D3 beta-arrestin cells, luminescence, 90 min; further: nearly all actives have a fitted effect of over 70% in size
D2 ag-3 – qHTS of D3 Dopamine Receptor Agonist: D2 Dopamine Receptor B-arrestin Agonist Counterscreen | Potency, µM (titrated, usually from 76.9 µM), actives largely listed as activators | shares compounds with D2 ag-2 | AID 720507, 2013 | actives 5.9% (n = 2,300) | DiscoveRx PathHunter D2 beta-arrestin, luminescence, 90 min; response scale: percent relative to full dopamine signal; further: nearly all actives have a fitted effect of over 70% in size
Of the large screens only hits and unclear results are named; the others gave an inactive call (follow-up assays come after a bar, where shown). Compounds with a hit are over-represented: about 2.4% of the library has one in this group of screens. Unless noted, the call rests on the fitted dose curve; in most records, active means well fitted activation curve with a large enough effect; inconclusive means small, poorly fitted or top-dose-only effect; inactive means flat fitted curve, though single readings scatter.

CCOC(=O)c1c(C)n(C)c2ccc(OCC(O)CNCCc3ccccc3)cc12 (stereo not given)	D2 antagonist 31 | D3 arrestin ag inactive | D2 ag-3 inactive
O=c1[nH]nc(CNc2ccc(C(F)(F)F)cc2)c2ccccc12	none
Cc1ccccc1NC(=O)COc1coc(CN2CCN(c3ccccc3)CC2)cc1=O	D2 ag-1 inconclusive, D2 ag-2 55 | D3 arrestin ag inactive | D2 ag-3 inactive
CCOc1ccc(NC(=O)c2c[nH]n3c(=O)cc(C4CCN(C(=O)OC(C)(C)C)CC4)nc23)cc1	none | D3 arrestin ag inactive | D2 ag-3 inactive
COc1ccc(C2C=C(c3ccccc3)Nc3nnnn32)cc1 (stereo not given)	none (no result: D2 antagonist, D2 ag-2) | D3 arrestin ag inactive | D2 ag-3 inactive
O=c1c2ccccc2nc(SCc2cc(F)cc3c2OCOC3)n1Cc1ccco1	none
COc1ccc(/C=C/c2c(-c3ccc(OC)cc3)oc3ccccc23)cc1	none
COC(=O)c1ccccc1N(C)S(=O)(=O)c1cc2c3c(c1)CC(=O)N3CCC2	none (no result: D2 ag-1, D2 antagonist, D2 PAM-1)
COc1ccc(NC(=O)c2cc(C(C)=O)n3ccccc23)cc1	none (no result: D2 ag-1, D2 antagonist, D2 PAM-1)
O=C(c1ccccc1)N1CCN(Cc2ccccc2)CC1	none | D3 arrestin ag inactive | D2 ag-3 inconclusive
COC(=O)c1cc(OC)c(OC)c(OC)c1NC(=O)c1cc(=O)n(C)c(=O)n1C	none (no result: D2 ag-1, D2 antagonist, D2 PAM-1, D2 ag-2)
CC(C)c1ccc(NC(=O)CCNS(=O)(=O)c2cccc3nonc23)cc1	none
Cn1c(=O)cc(SCC(=O)NCCCN2CCN(c3ccc(F)cc3)CC2)c2ccccc21	D2 antagonist 91, D2 ag-2 33 | D3 arrestin ag inactive | D2 ag-3 inactive
CC(C)OC(=O)CN1C(=O)S/C(=C/c2ccc(N3CCCCC3)o2)C1=O	none | D3 arrestin ag inactive | D2 ag-3 inactive
CCCOc1ccc(C(=O)N2CCN(c3ccc(N)cc3Cl)CC2)cc1	D2 ag-2 31 | D3 arrestin ag inactive | D2 ag-3 inactive
CCN(CC)CCNC(=O)c1nn(C)c2c1CS(=O)(=O)c1ccccc1-2	none (no result: D2 ag-1, D2 antagonist, D2 PAM-1)
O=C(CCN1CCN(CC(=O)Nc2ccccc2F)CC1)Nc1ccccc1F	none
CC(CCc1ccccc1)NCc1ccc(Cl)cc1Cl (stereo not given)	D2 antagonist 45, D2 ag-2 52 | D3 arrestin ag inactive | D2 ag-3 inactive
O=C(NCCc1csc(-c2cccc(F)c2)n1)c1cccs1	none (no result: D2 ag-1, D2 antagonist, D2 PAM-1)
COc1ccc(C2N(Cc3ccccc3)CCN2Cc2ccccc2)cc1[N+](=O)[O-]	none | D3 arrestin ag inactive | D2 ag-3 inactive
CCC(=O)N1CCc2cc(S(=O)(=O)CCC(=O)Nc3cccc(C)n3)ccc21	D2 ag-2 35 | D3 arrestin ag inactive | D2 ag-3 inactive
COc1ccc(CC(=O)Nc2ccc(F)c(F)c2F)cc1S(=O)(=O)N1CCOCC1	none | D3 arrestin ag inactive | D2 ag-3 inactive
COc1ccc([C@H]2CC(=O)C=C(c3ccc4cc[nH]c4c3)C2)cc1	none | D3 arrestin ag inactive | D2 ag-3 inactive
COc1ccc2sc(-c3ccccc3OC)c(-c3ccc(OC)c(F)c3)c2c1	D2 ag-2 47.7 | D3 arrestin ag inactive | D2 ag-3 inactive
CCCCC(O)CN1CCC(c2ccccc2)CC1 (stereo not given)	D2 antagonist 48, D2 ag-2 52 | D3 arrestin ag inactive | D2 ag-3 inactive
COc1cccc(OCC(O)CN2CCN(c3ccc(Cl)cc3)CC2)c1 (stereo not given)	none
COC(=O)c1sc2cccc(F)c2c1S(=O)(=O)NCc1ccccc1Cl	none (no result: D2 ag-1, D2 antagonist, D2 PAM-1, D2 ag-2)
